Laboratory results as given in the supplement of paper PMC11732987, “Enantioselective OTUD7B fragment discovery through chemoproteomics screening and high-throughput optimisation” (Communications Chemistry, 2025).

Assays:
Test in all cases: log2 ratio of Biotin-Ahx-Ub-VS probe labelling (fragment/DMSO); higher = less target engagement (more negative = stronger competition), active = hit call of the paper (q ≤ 0.05, log2 ratio ≤ -1)
Details in all cases: compound concentration: 200 uM; treatment time: 3 h
ALG13 = biological target: T1, ALG13 (UniProt Q9NP73)
T1 sequence (whole entry): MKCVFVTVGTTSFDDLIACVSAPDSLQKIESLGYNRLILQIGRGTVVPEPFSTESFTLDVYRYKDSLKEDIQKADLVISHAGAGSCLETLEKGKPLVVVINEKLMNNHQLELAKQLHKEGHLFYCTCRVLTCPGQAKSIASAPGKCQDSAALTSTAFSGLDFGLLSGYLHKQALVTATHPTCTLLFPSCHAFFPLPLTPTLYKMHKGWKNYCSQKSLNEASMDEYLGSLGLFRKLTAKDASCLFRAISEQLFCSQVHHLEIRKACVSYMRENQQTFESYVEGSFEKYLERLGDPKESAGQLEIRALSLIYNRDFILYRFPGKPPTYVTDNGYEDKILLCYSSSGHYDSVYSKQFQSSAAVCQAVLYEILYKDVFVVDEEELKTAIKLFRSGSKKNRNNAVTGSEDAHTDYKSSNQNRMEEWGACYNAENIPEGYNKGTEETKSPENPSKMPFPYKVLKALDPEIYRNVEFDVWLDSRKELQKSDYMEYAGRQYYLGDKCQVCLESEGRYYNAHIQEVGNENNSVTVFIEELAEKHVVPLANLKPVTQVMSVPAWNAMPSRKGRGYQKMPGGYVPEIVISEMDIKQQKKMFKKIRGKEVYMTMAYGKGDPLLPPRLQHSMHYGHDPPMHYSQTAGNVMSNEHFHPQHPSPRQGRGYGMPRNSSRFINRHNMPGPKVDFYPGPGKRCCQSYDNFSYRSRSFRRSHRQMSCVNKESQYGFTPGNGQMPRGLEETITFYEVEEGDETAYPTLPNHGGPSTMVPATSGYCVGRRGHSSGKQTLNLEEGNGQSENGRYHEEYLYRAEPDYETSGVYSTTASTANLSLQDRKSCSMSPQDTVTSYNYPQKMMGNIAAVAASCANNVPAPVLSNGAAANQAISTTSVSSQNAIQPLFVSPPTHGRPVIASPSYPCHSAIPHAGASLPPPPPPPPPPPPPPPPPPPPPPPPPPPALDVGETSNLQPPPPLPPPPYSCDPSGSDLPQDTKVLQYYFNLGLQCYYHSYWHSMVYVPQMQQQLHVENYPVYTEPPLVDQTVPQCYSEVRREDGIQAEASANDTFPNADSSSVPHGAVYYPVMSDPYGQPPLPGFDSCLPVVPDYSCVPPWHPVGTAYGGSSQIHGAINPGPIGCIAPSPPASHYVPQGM
Method in brief: (§1)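 Using Biotin-Ahx-Ub-VS at 0.5 µM final for 1 h, DUBs were labelled in HEK293T lysate (495 µg per sample) that had first been treated in triplicate with fragment at 200 µM or vehicle for 3 h. NeutrAvidin enrichment, LysC and trypsin digestion and diaPASEF LC-MS/MS followed. Spectronaut label-free quantities were global-median-normalised. Values are average log2 fragment/vehicle ratios by unpaired t-test, using proteins with ≥2 unique peptides.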

ATXN3 = ATXN3 (UniProt P54252)
Chain of ATXN3 (P54252 whole entry): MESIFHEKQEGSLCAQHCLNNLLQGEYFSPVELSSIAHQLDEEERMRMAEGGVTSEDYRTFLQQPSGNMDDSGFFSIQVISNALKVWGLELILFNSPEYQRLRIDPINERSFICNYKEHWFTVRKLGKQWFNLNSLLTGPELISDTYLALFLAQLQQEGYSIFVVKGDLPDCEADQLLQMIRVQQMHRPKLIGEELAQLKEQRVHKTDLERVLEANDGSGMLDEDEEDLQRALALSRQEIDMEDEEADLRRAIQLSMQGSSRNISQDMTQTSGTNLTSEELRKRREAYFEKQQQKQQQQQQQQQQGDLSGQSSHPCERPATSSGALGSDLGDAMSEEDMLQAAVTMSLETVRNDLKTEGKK
Method in brief: as §1

BAP1 = biological target: T2, BAP1 (UniProt Q92560)
T2 sequence (whole entry): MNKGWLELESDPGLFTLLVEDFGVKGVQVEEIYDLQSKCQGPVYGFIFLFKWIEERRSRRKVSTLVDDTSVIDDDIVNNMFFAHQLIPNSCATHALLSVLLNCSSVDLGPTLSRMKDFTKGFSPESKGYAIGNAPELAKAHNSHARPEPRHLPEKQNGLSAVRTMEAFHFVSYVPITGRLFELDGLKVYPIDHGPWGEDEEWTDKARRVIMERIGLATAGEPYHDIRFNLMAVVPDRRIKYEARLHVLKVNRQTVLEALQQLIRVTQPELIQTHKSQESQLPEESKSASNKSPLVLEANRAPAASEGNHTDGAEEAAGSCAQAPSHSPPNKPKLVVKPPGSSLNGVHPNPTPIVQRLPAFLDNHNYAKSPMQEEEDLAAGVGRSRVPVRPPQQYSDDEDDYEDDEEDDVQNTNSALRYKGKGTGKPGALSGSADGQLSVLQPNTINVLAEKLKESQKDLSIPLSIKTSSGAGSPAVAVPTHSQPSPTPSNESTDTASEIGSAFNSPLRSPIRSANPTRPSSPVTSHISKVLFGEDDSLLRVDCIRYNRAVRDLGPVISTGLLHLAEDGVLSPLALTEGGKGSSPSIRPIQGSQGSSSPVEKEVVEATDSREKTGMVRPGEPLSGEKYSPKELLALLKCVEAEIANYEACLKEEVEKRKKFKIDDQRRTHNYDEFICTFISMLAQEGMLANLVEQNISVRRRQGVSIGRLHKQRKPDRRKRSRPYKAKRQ
Method in brief: as §1

EIF3F = EIF3F (UniProt O00303)
Chain of EIF3F (O00303 whole entry): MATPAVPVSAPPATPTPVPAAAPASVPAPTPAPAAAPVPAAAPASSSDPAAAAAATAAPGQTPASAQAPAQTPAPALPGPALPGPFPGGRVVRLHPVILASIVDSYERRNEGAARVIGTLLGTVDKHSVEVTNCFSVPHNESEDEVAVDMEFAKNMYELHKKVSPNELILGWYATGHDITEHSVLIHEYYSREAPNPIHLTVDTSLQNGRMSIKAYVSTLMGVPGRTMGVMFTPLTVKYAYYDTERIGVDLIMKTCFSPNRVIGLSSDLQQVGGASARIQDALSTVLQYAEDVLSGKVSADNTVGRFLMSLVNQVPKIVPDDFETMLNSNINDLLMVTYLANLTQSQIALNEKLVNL
Method in brief: as §1

EIF3H = EIF3H (UniProt O15372)
Chain of EIF3H (O15372 whole entry): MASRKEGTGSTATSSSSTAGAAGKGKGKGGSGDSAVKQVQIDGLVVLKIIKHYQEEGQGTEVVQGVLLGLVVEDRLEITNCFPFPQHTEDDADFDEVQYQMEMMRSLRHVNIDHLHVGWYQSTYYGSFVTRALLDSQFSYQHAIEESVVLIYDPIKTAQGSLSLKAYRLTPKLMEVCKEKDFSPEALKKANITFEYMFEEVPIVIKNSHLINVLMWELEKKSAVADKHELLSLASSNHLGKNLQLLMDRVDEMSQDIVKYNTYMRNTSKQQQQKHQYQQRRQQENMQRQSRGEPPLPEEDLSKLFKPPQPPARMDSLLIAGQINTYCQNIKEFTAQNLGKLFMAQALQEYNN
Method in brief: as §1

FAM105A = biological target: T3, FAM105A (UniProt Q9NUU6)
T3 sequence (whole entry): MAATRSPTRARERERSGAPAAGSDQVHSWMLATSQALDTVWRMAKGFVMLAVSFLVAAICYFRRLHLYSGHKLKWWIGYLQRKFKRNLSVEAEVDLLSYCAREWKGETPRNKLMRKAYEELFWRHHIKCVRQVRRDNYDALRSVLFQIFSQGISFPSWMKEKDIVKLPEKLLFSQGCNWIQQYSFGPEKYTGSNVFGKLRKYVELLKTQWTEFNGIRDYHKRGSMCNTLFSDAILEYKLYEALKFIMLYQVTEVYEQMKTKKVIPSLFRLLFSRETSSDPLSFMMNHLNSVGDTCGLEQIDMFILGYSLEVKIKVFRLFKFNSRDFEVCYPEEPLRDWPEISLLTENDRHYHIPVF
Method in brief: as §1

OTUB1 = OTUB1 (UniProt Q96FW1)
Chain of OTUB1 (Q96FW1 whole entry): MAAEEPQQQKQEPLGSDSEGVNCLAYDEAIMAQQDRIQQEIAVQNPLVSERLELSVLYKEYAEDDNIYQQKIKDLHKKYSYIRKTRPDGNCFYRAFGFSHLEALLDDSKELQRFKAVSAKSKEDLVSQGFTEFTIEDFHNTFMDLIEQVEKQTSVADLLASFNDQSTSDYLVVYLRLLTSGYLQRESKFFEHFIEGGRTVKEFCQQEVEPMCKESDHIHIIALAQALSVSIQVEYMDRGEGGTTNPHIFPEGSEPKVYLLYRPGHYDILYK
Method in brief: as §1

OTUD4 = biological target: T4, OTUD4 (UniProt Q01804)
T4 sequence (whole entry): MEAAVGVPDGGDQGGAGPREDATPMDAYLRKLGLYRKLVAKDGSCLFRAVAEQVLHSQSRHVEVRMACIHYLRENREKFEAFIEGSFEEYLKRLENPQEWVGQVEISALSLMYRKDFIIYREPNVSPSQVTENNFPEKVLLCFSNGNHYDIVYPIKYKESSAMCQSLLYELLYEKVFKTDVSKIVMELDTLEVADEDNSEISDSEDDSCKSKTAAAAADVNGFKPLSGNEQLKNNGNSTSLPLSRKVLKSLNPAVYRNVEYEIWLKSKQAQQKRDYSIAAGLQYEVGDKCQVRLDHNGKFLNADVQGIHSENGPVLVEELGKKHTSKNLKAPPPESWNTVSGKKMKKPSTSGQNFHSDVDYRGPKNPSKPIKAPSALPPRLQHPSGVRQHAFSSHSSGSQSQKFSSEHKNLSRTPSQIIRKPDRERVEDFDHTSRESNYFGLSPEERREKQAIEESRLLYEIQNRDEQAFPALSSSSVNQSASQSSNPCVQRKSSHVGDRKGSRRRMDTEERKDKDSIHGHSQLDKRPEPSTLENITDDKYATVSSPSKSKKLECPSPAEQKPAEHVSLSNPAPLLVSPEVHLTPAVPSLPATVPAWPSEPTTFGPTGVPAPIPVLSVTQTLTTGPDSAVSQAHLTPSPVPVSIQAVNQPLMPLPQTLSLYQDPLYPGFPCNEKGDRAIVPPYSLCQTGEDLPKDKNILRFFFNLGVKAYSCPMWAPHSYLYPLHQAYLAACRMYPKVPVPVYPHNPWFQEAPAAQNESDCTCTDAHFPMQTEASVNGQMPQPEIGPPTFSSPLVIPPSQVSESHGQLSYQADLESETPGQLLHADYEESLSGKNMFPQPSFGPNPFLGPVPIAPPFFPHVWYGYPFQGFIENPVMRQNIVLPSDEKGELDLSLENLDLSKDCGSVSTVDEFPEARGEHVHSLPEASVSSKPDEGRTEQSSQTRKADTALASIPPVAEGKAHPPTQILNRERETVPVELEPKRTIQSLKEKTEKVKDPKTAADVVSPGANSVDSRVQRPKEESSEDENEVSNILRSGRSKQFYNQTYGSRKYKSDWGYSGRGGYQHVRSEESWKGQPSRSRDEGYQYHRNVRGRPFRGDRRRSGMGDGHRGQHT
Method in brief: as §1

OTUD5 = biological target: T5, OTUD5 (UniProt Q96G74)
T5 sequence (whole entry): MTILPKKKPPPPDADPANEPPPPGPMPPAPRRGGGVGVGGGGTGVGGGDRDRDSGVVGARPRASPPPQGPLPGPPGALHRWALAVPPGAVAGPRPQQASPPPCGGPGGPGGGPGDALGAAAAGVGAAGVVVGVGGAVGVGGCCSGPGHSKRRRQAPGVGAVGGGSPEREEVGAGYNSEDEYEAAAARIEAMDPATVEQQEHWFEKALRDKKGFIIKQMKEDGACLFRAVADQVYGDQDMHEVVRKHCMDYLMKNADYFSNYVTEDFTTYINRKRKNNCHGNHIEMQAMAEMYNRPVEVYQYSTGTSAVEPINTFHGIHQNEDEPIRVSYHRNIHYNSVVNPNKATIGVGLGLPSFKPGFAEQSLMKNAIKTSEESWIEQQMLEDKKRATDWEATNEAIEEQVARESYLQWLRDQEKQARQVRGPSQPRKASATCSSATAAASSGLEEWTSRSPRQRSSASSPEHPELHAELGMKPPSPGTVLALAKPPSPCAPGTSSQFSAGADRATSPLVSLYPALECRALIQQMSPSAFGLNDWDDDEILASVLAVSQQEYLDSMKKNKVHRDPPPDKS
Method in brief: as §1

Measured: log2 ratio of Biotin-Ahx-Ub-VS probe labelling

Cc1ccc(C)c(Oc2ccc(CNC(=O)CCl)cn2)c1.Cl
inactive: ALG13 -0.222 | ATXN3 -0.48 | EIF3F -0.169 | EIF3H 0.199 | FAM105A -0.149 | OTUB1 0.0499 | OTUD4 -0.382 | OTUD5 -0.697
active: BAP1 -3.94
